Records with an inconclusive call do not appear. The source made the active and inactive calls. Calls come from the whole dose curve; as a rule, active = well fitted inhibition curve with a large enough effect; inconclusive = small, poorly fitted or top-dose-only effect; inactive = flat fitted curve, though single readings scatter.
Test system: NIH3T3
Test: qHTS assay to identify novel small-molecules to repurpose for Merkel cell carcinoma treatment (AID 1296009); note: nearly all actives have a fitted effect of over 60% in size
Conditions: MCC and control cell lines, CellTiter-Glo viability, 72 h; at 44.8 µM (top of the series)
Method in brief: (§1)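 After compound transfer in DMSO, plates were kept 72 hr at 37 degree celsius. Luminescent ATP signal from CellTiter-Glo served as viability measure, normalized against DMSO and no-cell controls.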
% is set by controls: 0 for no effect and ±100 for the full control effect; potency is the fitted concentration of half-maximal effect.

SMILES | outcome
Cc1cc(CC(=O)O)c(C)n1-c1ccc(Cl)cc1 | inactive
CC(=C(CCOC(=O)C(C)C)SSC(CCOC(=O)C(C)C)=C(C)N(C=O)Cc1cnc(C)nc1N)N(C=O)Cc1cnc(C)nc1N | inactive
C=C1c2cccc(O)c2C(O)=C2C(=O)[C@]3(O)C(O)=C(C(N)=O)C(=O)[C@@H](N(C)C)[C@@H]3[C@@H](O)[C@H]12 | inactive

Test system: UISO
Test: as above
Conditions: MCC and control cell lines, CellTiter-Glo viability, 72 h; series mostly up to 46 µM; activity change, negative = cytotoxicity: at the top concentration
Method in brief: as §1

SMILES | activity change, negative = cytotoxicity | Potency
C=C[C@H]1CN2CC[C@H]1C[C@H]2[C@H](O)c1ccnc2ccc(OC)cc12 | -8.79% (inactive) | –
Cc1cc(CC(=O)O)c(C)n1-c1ccc(Cl)cc1 | -8.44% (inactive) | –
O=C1[C@H](CC[C@H](O)c2ccc(F)cc2)[C@@H](c2ccc(O)cc2)N1c1ccc(F)cc1 | -13.5% (inactive) | –
C#C[C@]1(O)CC[C@H]2[C@@H]3[C@H](C)CC4=C(CCC(=O)C4)[C@H]3CC[C@@]21C | -29.1% (inactive) | –
CC(C)n1c(/C=C/[C@@H](O)C[C@@H](O)CC(=O)O)c(-c2ccc(F)cc2)c2ccccc21 | – | 3.35 µM (active)
CC(=O)OCC1=C(C(=O)O)N2C(=O)[C@@H](NC(=O)CSc3ccncc3)[C@H]2SC1 | 21.2% (inactive) | –
NCCNC(=O)c1ccc(Cl)cn1 | 15.8% (inactive) | –
COc1ccc(CCN(C)CCCN2CCc3cc(OC)c(OC)cc3CC2=O)cc1OC | -8.05% (inactive) | –
CC(=O)O[C@]1(C(C)=O)CC[C@H]2[C@@H]3C=C(Cl)C4=CC(=O)CC[C@]4(C)[C@H]3CC[C@@]21C | -8.38% (inactive) | –
CC(=C(CCOC(=O)C(C)C)SSC(CCOC(=O)C(C)C)=C(C)N(C=O)Cc1cnc(C)nc1N)N(C=O)Cc1cnc(C)nc1N | -6.32% (inactive) | –
C=C1c2cccc(O)c2C(O)=C2C(=O)[C@]3(O)C(O)=C(C(N)=O)C(=O)[C@@H](N(C)C)[C@@H]3[C@@H](O)[C@H]12 | 0.419% (inactive) | –

From PubChem BioAssay (NCATS)
